Source: PubChem BioAssay (National Center for Advancing Translational Sciences (NCATS))
Pf growth 96h = Primary qHTS for delayed death inhibitors of the malarial parasite plastid, 96 hour incubation. P. falciparum luciferase reporter growth, 96 h. Potency, µM (titrated, usually from 28.7 µM), most hits filed as inhibitors. 320,000 tested, 6.9% active
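96 h incubation, 37 C, 5% CO2, of luciferase-reporter P. falciparum-infected RBCs (2% hematocrit, 0.05% parasitemia final) with test compounds; endpoint luminescence.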
CHX counter = Cycloheximide Counterscreen for Small Molecule Inhibitors of Shiga Toxin; AID 2314, 2010; max response, %; 300,000 tested, 12% active; cell reporter, cycloheximide protein synthesis inhibition counterscreen; in the data active = max response mostly above about 13%, no sharp cut-off; inactive = mostly below about 14%; also: read at 38.3 µM for the half of the compounds with a filed dose
Shiga inhibitor = A qHTS for Small Molecule Inhibitors of Shiga Toxin | Vero cells, Shiga toxin protein synthesis inhibition reporter | inhibition, % at 38.7 µM | 290,000 tested, 9.2% active; in the data active = inhibition mostly above about 28%, no sharp cut-off; inactive = mostly below about 43%
SARS PLpro yeast = qHTS of Yeast-based Assay for SARS-CoV PLP | 330,000 tested, 0.19% active | S. cerevisiae expressing SARS-CoV PLpro, growth rescue | AID 485353, 2010 | Potency, µM (highest dose often 32.9 µM), most hits filed as activators; calls by dose curve; also: nearly all actives have a fitted effect of over 55% in size
NS1 function inh = qHTS Assay for Inhibitors of Influenza NS1 Protein Function | Potency, µM (series often up to 46.1 µM) | 270,000 tested, 0.4% active; calls by dose curve; also: actives are rising curves; nearly all actives have a fitted effect of over 50% in size
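S. cerevisiae expressing influenza A NS1, grown in glucose, washed, then diluted 1:100 into pH 6.0 -URA galactose medium with 23 nl compound. Growth recovery read as OD600; NS1-free strain serves as control.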
Pf growth 48h = Primary qHTS for delayed death inhibitors of the malarial parasite plastid, 48 hour incubation; Potency, µM (top dose mostly 28.7 µM), most hits filed as inhibitors; 310,000 tested, 5.9% active; P. falciparum luciferase growth in erythrocytes, 48 h
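Firefly luciferase activity from engineered P. falciparum reports growth; inhibitors lower the luminescent signal. Cultures contained 2% hematocrit erythrocytes at 0.1% final parasitemia.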
Of the large screens only hits and unclear results are named; the others gave an inactive call. A selection: hits, their analogues and other compounds. The true share with any hit is near 21%. Unless noted, calls follow the shape of the dose curve; as a rule, active = well fitted inhibition curve with a large enough effect; inconclusive = small, poorly fitted or top-dose-only effect, or another doubt; inactive = no such curve, though single readings can be large or run the other way.

Cc1ccc(/C=N/NC(=O)c2n[nH]c3c2CCCC3)cc1	CHX counter 32.4, Shiga inhibitor 53.4
CCN(C(=O)c1ccccc1)c1ccc([N+](=O)[O-])cc1	Pf growth 96h 8.3µM, Pf growth 48h inconclusive
O=C(CCCn1c(=O)c2ccccc2n(CC(=O)NCc2ccco2)c1=O)NCc1ccco1	none
COc1ccc(C[C@H]2CN3C(=NC[C@@H]3C(C)C)N2CCNC(=O)c2ccc(C)c(Br)c2)cc1	Pf growth 96h 2.1µM, Pf growth 48h inconclusive
CCOC(=O)/C(C#N)=C\c1ccc(OC)c(OC)c1	none
CCN(CC1CCCN(CCc2cccc(OC)c2)C1)C(=O)c1ccoc1C (centres undefined)	none
CCCCC(O)(c1ccc(CC)cc1)C(CN1CCOCC1)c1ccccc1 (centres undefined)	Pf growth 48h 1.9µM
CCN1CCN(C(=O)c2ccc(OC)c(S(=O)(=O)Nc3ccc(C)cc3)c2)CC1	none (no result: NS1 function inh)
O=c1cc(-c2cc(O)c(O)c([C@@H]3O[C@H](CO)[C@@H](O)[C@H](O)[C@H]3O)c2)oc2cc(O[C@@H]3O[C@H](CO)[C@@H](O)[C@H](O)[C@H]3O)cc(O)c12	none (no result: Pf growth 96h, SARS PLpro yeast, NS1 function inh, Pf growth 48h)
COc1ccc2[nH]c(C(=O)NCc3ccccc3)cc2c1	none
Cn1c(-c2ccccc2)cnc1NCc1ccc(F)cc1	CHX counter 24
CC(C)(C)C1CCC(CN2C(Nc3ccccc3)=NC[C@@H]2Cc2ccccc2)CC1 (some centres undefined)	none (no result: Pf growth 96h, CHX counter, Shiga inhibitor, NS1 function inh, Pf growth 48h)
CN(CC(=O)NCCc1ccc(S(N)(=O)=O)cc1)Cc1ccc(Cl)cc1Cl	none
Cc1ccc2c(c1)N(CC(=O)OCC(=O)NCc1ccccc1)C(=O)CO2	none
CN(c1ccccc1)c1nc2ccsc2c(=O)s1	Pf growth 96h inconclusive, CHX counter 55.8, Shiga inhibitor 97.4
COc1ccc(/C=C/c2nc(S(=O)(=O)c3ccccc3)c(NCCCN(C)C)o2)cc1OC	Pf growth 96h inconclusive, Pf growth 48h 12µM
COc1cc2c(cc1OC)C(Cc1ccc(O)c(Oc3ccc(C[C@H]4c5cc(OC)c(OC)cc5CCN4C)cc3)c1)N(C)CC2 (some centres undefined)	none (no result: Pf growth 96h, CHX counter, Shiga inhibitor, NS1 function inh, Pf growth 48h)
CCCNC(=O)c1ccc(N2CCC3(CC2)CC(c2cccc(Br)c2)=NO3)c(NC(=O)c2ccc(Cl)c([N+](=O)[O-])c2)c1	Pf growth 48h inconclusive (no result: CHX counter, Shiga inhibitor, NS1 function inh)
CCC(=O)Nc1cccc(-n2nnnc2SCC(=O)c2ccc(C)c(C)c2)c1	CHX counter 26, Shiga inhibitor 42, SARS PLpro yeast inconclusive
Cc1sc2nc(SCC(=O)C(C)(C)C)n(Cc3ccco3)c(=O)c2c1C	Pf growth 96h 10µM, Pf growth 48h 3.7µM
CN(C)/C=C1\C(=O)N(c2ccc([N+](=O)[O-])cc2)N=C1c1ccccc1	CHX counter 31.6, Shiga inhibitor 93.1
CC(NC=C1C(=O)OC(C)(C)OC1=O)C(=O)O (centres undefined)	Pf growth 96h 9.28µM (no result: NS1 function inh)
CCOc1ccc(C2c3[nH]c4ccccc4c3C[C@H]3C(=O)N(C4CC4)CC(=O)N23)cc1OC (some centres undefined)	Pf growth 96h inconclusive
CC(Sc1nnc(COc2ccc([N+](=O)[O-])cc2)n1C)C(=O)O (centres undefined)	none
COC(=O)c1sc2nc(-c3ccccc3)nc(N3CCN(C)CC3)c2c1C	Pf growth 48h 3.7µM (no result: Pf growth 96h)
CC[C@@]12C(=O)N(c3cccc(F)c3)C(=O)N1[C@H](c1ccc(Cl)cc1)[C@@H]1C(=O)N(C3CCCCC3)C(=O)[C@@H]12	Pf growth 96h inconclusive, Pf growth 48h inconclusive (no result: CHX counter, Shiga inhibitor, NS1 function inh)
Cc1ccc(C(=O)N/N=C\c2cccc(OC(=O)c3cccc(F)c3)c2)cn1	CHX counter 20, Shiga inhibitor 43
O=C(C[C@H]1C[C@H](C(=O)N2CCOCC2)[C@@]2(CCC3CCCC3)c3[nH]c4ccc(Cl)cc4c3CCN2C1=O)NCC12CC3CC(CC(C3)C1)C2	none (no result: Pf growth 96h, CHX counter, Shiga inhibitor, NS1 function inh, Pf growth 48h)
CCC(=O)Nc1cc(C(=O)N2CCC3(CC2)OCCO3)ccc1S(=O)(=O)c1ccc(C)cc1	Pf growth 96h 3.7µM
O=C1OCc2ccc(NC(=O)c3c(F)cccc3Cl)cc21	CHX counter 17.0
CCCC(=O)Nc1ccc(NC(=O)c2ccccc2)nc1	CHX counter 20.8, Shiga inhibitor 39.6
COc1ccc(-c2cc(C(=O)N3CCN(c4cccc(C)c4C)CC3)c3ccccc3n2)cc1OC	Pf growth 96h 10µM, Pf growth 48h 9.3µM (no result: CHX counter, Shiga inhibitor, NS1 function inh)
COCC(C)n1c(C)cc(C(=O)Cn2nc(C(=O)O)c3ccccc3c2=O)c1C (centres undefined)	Shiga inhibitor 54.6 (no result: NS1 function inh)
O=C1CCN(Cc2ccc([N+](=O)[O-])cc2)CCN1CCO	none
CCOC(=O)C(=O)N1CCC(C(=O)OC)CC1	none
COc1ccccc1CNC(=O)[C@@H]1CCCN1S(=O)(=O)c1ccc(C)cc1	Pf growth 96h inconclusive (no result: NS1 function inh)
CCCCCN1CC(=O)N2[C@@H](Cc3c([nH]c4ccccc34)C2(C)C)C1=O	Pf growth 96h inconclusive, Pf growth 48h inconclusive
CC(=O)c1ccc(N2CCN(C(=O)C3CCCN(S(=O)(=O)c4cnc[nH]4)C3)CC2)cc1 (centres undefined)	Pf growth 96h 5.9µM, CHX counter 22, Pf growth 48h inconclusive
O=C(Nc1cc(Cl)ccc1N1CCOCC1)c1cccnc1Cl	none
Oc1ccc(/C=C/c2cc(O)cc(O)c2)cc1	CHX counter 26, Shiga inhibitor 20
CCOC(=O)C1(CCCc2ccccc2)CCN(C(=O)CCOC)CC1	none
COCCn1cnc2c1c(=O)n(CC(=O)Nc1cc(C)on1)c(=O)n2Cc1ccccc1	Pf growth 96h inconclusive, Pf growth 48h inconclusive
CC/C(=N\NC(=O)Nc1ccccc1)c1ccccc1	Pf growth 96h inconclusive, CHX counter 19
CCCCNC(=S)Nc1ccc(SC(F)F)cc1	Pf growth 96h inconclusive, CHX counter 61, Shiga inhibitor 149, Pf growth 48h inconclusive (no result: NS1 function inh)
Cc1ccc(S(=O)(=O)N2CCN(C(=O)c3cc(S(=O)(=O)N(C)C)ccc3N3CCCC3)CC2)cc1	none (no result: CHX counter, Shiga inhibitor, NS1 function inh)
CC(NC(=O)COC(=O)c1ccc(N2CCCC2=O)cc1)c1ccc(F)cc1 (centres undefined)	none (no result: Pf growth 96h, CHX counter, Shiga inhibitor, NS1 function inh, Pf growth 48h)
CCCc1ccc(OCC(O)CN2CCN(c3ccccn3)CC2)cc1 (centres undefined)	none
Oc1ccc(-c2cn3ccccc3n2)cc1	CHX counter 23
O=S(=O)(c1ccc(F)cc1)c1snnc1-c1ccccc1	Pf growth 96h inconclusive, Pf growth 48h 9.3µM (no result: NS1 function inh)
